In PubChem BioAssay AID709 (SRMLSC, 2007):
The whole screen tested about 65,000 compounds, of which about 3,600 (5.5%) were called active. The entries come from a sample that favours actives as a whole. Values without a mark were called inactive.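 The calls were made as follows: active = at 10 µM, mean starting fluorescence two-fold or more over control wells; inactive = the rest.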

Assay: intrinsic fluorescence of library compounds, ex339/em460 – biochemical, MLSMR library, data from DPM-DC assay, artefact control, profiling panel (AID 709);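 also: signal is the first read of a kinetic run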
Conditions: compound autofluorescence, ex339/em460 nm, NADH buffer; at 10 µM; active compounds read high; 1 = no-compound wells, NADH background

| SMILES | fluorescence fold increase |
| --- | --- |
| Cc1ccc(Cn2c(NC(=O)c3ccco3)nc3ccccc32)cc1 | 1.32 |
| Cc1cccn2c(=O)c3cc(C(=O)NCc4ccccn4)n(C)c3nc12 | 5.03 (active) |
| COc1ccccc1CNC(=O)Cn1cc2c(n1)CCCC2 | 1.13 |
| CCCC(=O)N1c2ccc(-c3csc(N)n3)cc2CC1C (stereo not drawn) | 1.13 |
| O=C(Oc1ccccc1)c1ccc2nccnc2c1 | 1.04 |
| CC1Cc2cc(/C(O)=C3\C(=O)C(=O)N(CCN4CCOCC4)C3c3ccccc3F)ccc2O1 (stereo not drawn) | 1.11 |
| Cn1c(=O)c2c(nc(OCc3cccnc3)n2Cc2ccccc2)n(C)c1=O | 1.09 |
| CC(C)(C)OC(=O)c1c(N)n(CCCN2CCCC2=O)c2nc3ccccc3nc12 | 3.76 (active) |
| C=CCNc1nnc(SCC(=O)N2CCCCC2)c2ccccc12 | 2.26 (active) |
| CC1(C)CC(=O)NC=C(c2ccccc2)C1 | 1.06 |
| O=C(c1cccs1)N1CCC(c2nc3ccccc3s2)CC1 | 1.04 |
| O=C(CSc1nnc(-c2ccccn2)n1-c1ccccc1)Nc1ccc2c(c1)OCO2 | 1.08 |
| O=c1cc(-c2ccccc2)nc(N2CCCCC2)[nH]1 | 1.26 |
| O=C1c2ccccc2C(O)N1Cc1ccccc1Cl (stereo not drawn) | 1.04 |
| O=C(Cc1ccccc1)n1nc(-c2ccccc2)nc1NCc1ccco1 | 1.13 |
| CC(C)(C)NC(=O)C(c1ccco1)N(Cc1ccc2c(c1)OCO2)C(=O)Cn1nnc2ccccc21 (stereo not drawn) | 1.1 |
| Cn1c(COc2ccc(Cl)cc2)nc2ccccc2c1=O | 1.18 |
| CCOCCN(C=O)c1cccc(OC)c1 | 1.15 |
| CCCCOC(=O)c1ccc(N2C(=O)CC(N3CCN(C/C=C/c4ccccc4)CC3)C2=O)cc1 (stereo not drawn) | 1.12 |
| CSc1nc(N)c(C#N)c(-c2ccccc2Cl)c1C#N | 1.19 |
| CCn1c(SCC(=O)NCc2ccco2)nnc1-c1ccc(N)cc1 | 1.1 |
| CC(=O)Nc1cc2ccc(OC(C)=O)cc2oc1=O | 2.1 (active) |
| Cc1ccc(C(=O)N2CCCCCC2)cc1Br | 1.08 |
| CCCn1c(=O)c2[nH]c(C3CCCC3)nc2n(CCC)c1=O | 1.03 |
| CCOc1cc2c(cc1OCC)C(C(=O)O)C(c1ccc(OC)c(O)c1)N(C)C2=O (stereo not drawn) | 1.02 |
| O=c1cc(Cn2nnc(-c3ccc(Cl)cc3)n2)nc2sccn12 | 1.22 |
| Cc1ccc(S(=O)(=O)NCC(=O)N(CC(=O)NC2CCCCC2)Cc2ccco2)cc1 | 1 |
| CCc1c(C)nc2cc(-c3cccs3)[nH]n2c1=O | 2.07 (active) |
